Assay results published in PubChem BioAssay AID1671192 (National Center for Advancing Translational Sciences (NCATS), 2021).
Inconclusive results are not listed. Unmarked numbers belong to inactive results. Calls follow the shape of the dose curve; as a rule, active = well fitted curve in the direction sought with a large enough effect; inconclusive = small, poorly fitted or top-dose-only effect, or another doubt; inactive = no such curve, though single readings can be large or run the other way.

Target: Polyunsaturated fatty acid lipoxygenase ALOX15 (Homo sapiens) (UniProt P16050)
Assay: Counterscreen qHTS for inhibitors of human arachidonate 12S-lipoxygenase (ALOX12): ALOX15 Assay; also: 0% is about no effect
Settings: purified ALOX15 enzyme activity; series mostly up to 110 µM; activity change, negative = inhibition: at the top concentration
Procedure, shortened: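 Purified human ALOX15 (15hLO-1) at 40 nM in 25 mM HEPES, 0.01% Triton X-100, pH 7.5, preincubated with compound 15 min at RT. Then 50 uM arachidonic acid for 30 min; hydroperoxide detected by Fe-xylenol orange as the 573/405 nm absorbance ratio.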

Sequence of Polyunsaturated fatty acid lipoxygenase ALOX15 (Homo sapiens) (P16050 whole entry, looked up): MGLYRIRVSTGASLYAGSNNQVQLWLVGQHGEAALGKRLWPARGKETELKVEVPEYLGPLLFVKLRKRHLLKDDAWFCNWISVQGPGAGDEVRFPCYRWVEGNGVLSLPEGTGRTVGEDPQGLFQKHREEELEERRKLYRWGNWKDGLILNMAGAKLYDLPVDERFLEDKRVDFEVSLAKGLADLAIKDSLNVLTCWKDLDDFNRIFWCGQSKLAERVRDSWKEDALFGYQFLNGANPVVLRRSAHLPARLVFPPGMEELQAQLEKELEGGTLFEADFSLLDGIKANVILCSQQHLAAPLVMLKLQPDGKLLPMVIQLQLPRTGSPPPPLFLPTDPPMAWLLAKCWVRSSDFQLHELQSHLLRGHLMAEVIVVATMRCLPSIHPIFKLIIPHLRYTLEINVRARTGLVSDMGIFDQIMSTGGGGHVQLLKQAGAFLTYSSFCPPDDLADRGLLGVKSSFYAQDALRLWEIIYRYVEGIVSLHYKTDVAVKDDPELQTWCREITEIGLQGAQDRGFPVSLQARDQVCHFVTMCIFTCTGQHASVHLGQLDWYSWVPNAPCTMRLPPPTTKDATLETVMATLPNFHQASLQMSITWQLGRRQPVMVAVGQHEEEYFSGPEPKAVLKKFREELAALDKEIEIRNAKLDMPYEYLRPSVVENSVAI

Row | SMILES | activity change, negative = inhibition
1 | CCOCCNc1ncnc2c1CN(C1CCCNCC1)C(=O)CN2C (configuration not stated) | -14.8%
2 | Cc1ccc(CN2CCC3(CC2)Cc2ccccc2CNC3=O)cc1C | -22.2%
3 | COCCNC(=O)c1cc(-c2ccc(OC)cc2)nc2onc(C3CCCN3)c12 (configuration not stated) | -14.5%
4 | CCCC(=O)N1Cc2ccccc2CC2(CCCCN2Cc2ccccn2)C1 (configuration not stated) | 47.5%
5 | O=C(c1cn2c(n1)CN([S+](=O)([O-])c1cccc(C(F)(F)F)c1)CC2)N1CCOCC1 | -11.9%
6 | CCc1nc2c(c(-c3ccc(OC)cc3)n1)CCN(Cc1ccc(OC)cc1)CC2 | -6.42%
7 | O=C(c1ccccn1)N1CCn2c(nn(-c3ccc(Cl)cc3)c2=O)C1 | -10.8%
8 | Cc1ccc(C(=O)N2CCc3nc(C4CC4)nc(-c4ccc(Cl)cc4)c3C2)cc1 | -24.7%
9 | CNCc1ccccc1Cl | -2.81% [at 233 µM]
10 | CN1CC(=O)N(C2CCNC2)Cc2c(NCC3(O)CCCCC3)ncnc21 (configuration not stated) | -12.9%
11 | CN1CC(=O)N(C2CCCNCC2)Cc2c(NCCO)ncnc21 (configuration not stated) | -9.22% [at 146 µM]
12 | C[S+](=O)([O-])N1Cc2ccccc2CC2(CCN(CC3CCNC3)CC2)C1 (configuration not stated) | 6.88%
13 | O=C(C1CCCC1)N1Cc2ccccc2CC2(CCN(Cc3ccncc3)C2)C1 (configuration not stated) | -18%
14 | O=C1NCc2ccccc2CC12CCN(Cc1ccc(F)cc1F)CC2 | -19.6%
15 | CC(C)NC(=O)N1CCC(c2nnc3n2CCNC3)CC1 | 6.45% [at 146 µM]
16 | CN1CC(=O)N(C2CCNCC2)Cc2c(NC3CCCCCC3)ncnc21 | -8.58%
17 | Cc1noc(C)c1C(=O)N1Cc2ccccc2CC2(CCCN(CC3CCNC3)C2)C1 (configuration not stated) | -7.51%
18 | CCC(=O)N1Cc2ccccc2CC2(CCN(CC3CCNCC3)CC2)C1 | -12.4%
19 | COCCCNc1nc2c(S(=O)(=O)c3c(C)cc(C)cc3C)nnn2c2ccccc12 | -27.7%

Row | SMILES | activity change, negative = inhibition
20 | O=C1NCc2ccccc2CC12CCCN2Cc1ccc(Br)cc1 (configuration not stated) | -9.25%
21 | CC(C)[S+](=O)([O-])N1CCCC1c1nnc2n1CCNC2 (configuration not stated) | -2.34% [at 146 µM]
22 | CNCc1sc2ccccc2c1C | -9.89% [at 233 µM]
23 | O=C1NCc2ccccc2CC12CCN(Cc1cccc(OC(F)(F)F)c1)C2 (configuration not stated) | 3%
24 | O=C1NCCN1C1CCN(Cc2ccc(F)cc2)CC1 | -7.78% [at 146 µM]
25 | COc1ccc(NCCN2CCCC2)cc1 | -46.2% [at 233 µM]
26 | Cc1ccc(-c2ccccc2CN)cc1Cl | -12% [at 146 µM]
27 | COc1ccccc1-c1cccc(CN)c1 | 18.8% [at 233 µM]
28 | O=C1Nc2ccccc2CC12CN(CC1CCCC1)C2 | 52% [at 146 µM]
29 | CN(C)c1ccc(CN2CCn3c(nn(-c4ccc(Cl)cc4)c3=O)C2)cc1 | -13%
30 | CC(=O)N1CCN(c2ncnc3c2CN(C2CCCNCC2)C(=O)CN3C)CC1 (configuration not stated) | -3.89%
31 | CN1CC(=O)N(C2CCCNCC2)Cc2c1ncnc2N1CCN(c2ncccn2)CC1 (configuration not stated) | -13.9%
32 | Cc1cc(C)cc(CN2CCC3(Cc4ccccc4CNC3=O)C2)c1 (configuration not stated) | -8.12% [at 146 µM]
33 | Fc1ccc(OC2CN(Cc3cccc4ccccc34)C2)cc1F | -31.8% [at 146 µM]
34 | CCCN1CCCC2(Cc3ccccc3CN(C(=O)Cc3ccccc3)C2)C1 (configuration not stated) | -27.1%
35 | N#Cc1ccc(CN2CCn3c(nn(-c4cccc(Cl)c4)c3=O)C2)cc1 | -7.92%
36 | O=C(Nc1ccc(F)cc1)c1c[nH]c2cccnc12 | -6.34% [at 146 µM]
37 | Cc1cccc(N2Cc3c(NCCCOC(C)C)ncnc3N(C)CC2=O)c1 | 12.9%
